# Laboratory results reported in PubChem BioAssay AID2185 (Vanderbilt High Throughput Screening Facility, 2009).
# Results with a measured potency or affinity are listed apart. Unmarked numbers belong to inactive results. How the calls were made is not given here.
# Molecular target: Metabotropic glutamate receptor 4 (Rattus norvegicus) (UniProt P31423)
# Assay: PubChem AID 2185
# Conditions: HEK/GIRK cells expressing rat mGluR4, thallium flux PAM; active compounds read high
# Metabotropic glutamate receptor 4 (Rattus norvegicus), sequence (P31423 whole entry, looked up): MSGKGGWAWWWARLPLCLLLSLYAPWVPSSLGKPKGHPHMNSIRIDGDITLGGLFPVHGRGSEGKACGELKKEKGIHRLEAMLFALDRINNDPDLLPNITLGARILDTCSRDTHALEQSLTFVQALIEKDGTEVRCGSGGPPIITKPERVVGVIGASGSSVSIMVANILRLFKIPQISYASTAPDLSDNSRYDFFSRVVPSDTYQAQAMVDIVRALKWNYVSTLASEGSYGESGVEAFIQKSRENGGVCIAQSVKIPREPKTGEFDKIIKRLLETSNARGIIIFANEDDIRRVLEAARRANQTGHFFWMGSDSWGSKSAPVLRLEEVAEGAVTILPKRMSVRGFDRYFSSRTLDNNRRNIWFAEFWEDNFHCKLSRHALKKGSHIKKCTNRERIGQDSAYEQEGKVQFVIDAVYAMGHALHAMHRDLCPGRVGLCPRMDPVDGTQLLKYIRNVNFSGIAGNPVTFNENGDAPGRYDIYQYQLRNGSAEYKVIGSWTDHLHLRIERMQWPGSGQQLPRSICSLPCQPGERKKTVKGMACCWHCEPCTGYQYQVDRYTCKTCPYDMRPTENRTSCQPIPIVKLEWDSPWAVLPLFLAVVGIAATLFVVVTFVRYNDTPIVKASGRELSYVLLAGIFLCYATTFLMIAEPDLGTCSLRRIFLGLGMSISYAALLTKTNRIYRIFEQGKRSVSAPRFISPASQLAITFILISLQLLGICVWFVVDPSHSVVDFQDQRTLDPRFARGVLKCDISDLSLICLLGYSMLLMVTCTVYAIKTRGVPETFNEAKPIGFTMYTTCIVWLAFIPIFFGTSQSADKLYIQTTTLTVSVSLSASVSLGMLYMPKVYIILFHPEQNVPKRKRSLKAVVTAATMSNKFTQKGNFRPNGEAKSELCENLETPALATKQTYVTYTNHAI
smiles,measurement,value
N#Cc1ccc(NC(=O)c2ccccn2)cc1C(F)(F)F,% glutamate max,26.3%
